# The campaign covered roughly 420,000 compounds. About 64,000 (15%) were called active. Another 27% or so got no clear call; they are omitted. The call rests on the fitted dose curve; in most records, active means well fitted inhibition curve with a large enough effect; inconclusive means small, poorly fitted or top-dose-only effect; inactive means flat fitted curve, though single readings scatter. The list is a sample of the results. A call without a number means that no potency is given here.
# Assay: qHTS for Inhibitors of human tyrosyl-DNA phosphodiesterase 1 (TDP1): qHTS in cells in absence of CPT; further: nearly all actives have a fitted effect of over 55% in size
# Conditions: DT40 Tdp1-/- hTDP1 cells, no CPT, ATP luminescence, 48 h; activity change, negative = growth inhibition: at 46.2 µM (top of the series)
# In short: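 Seeded 400 DT40-hTDP1 cells/well (vehicle DMSO, no 20 nM CPT); pinned compounds; ≥48 hr at 37 °C; CellTiter-Glo luminescence as viability measure.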
# Potency means the concentration at half of the fitted maximal effect.
row,SMILES,Potency
1,COc1ccc(NC(=O)CSc2nc(NS(=O)(=O)c3ccc(C)cc3)cc(=O)[nH]2)cc1,inactive
2,CCCN1CCc2nc(N3CCN(C)CC3)ncc2C1,inactive
3,COCCCNC(=O)COc1cc(C)c(Cl)c(C)c1,inactive
4,Cc1cccnc1NC(=O)CSc1nnc(COc2ccc(C(C)C)cc2)n1C,inactive
5,Cc1ccc(Cl)cc1NC(=O)C1CCCN(c2cnccn2)C1 (stereo not given),inactive
6,CCOc1ccc2nc(NC(=O)c3cc([N+](=O)[O-])ccc3N3CCOCC3)sc2c1,18.4 µM (active)
7,CCN(CC)C(=O)[C@H]1CC(CC(=O)NCc2ccco2)C(=O)N2CCc3c([nH]c4ccccc34)[C@]12C (stereo not given in full),inactive
8,CN1C(=O)CC(c2ccccc2)C1=O (stereo not given),inactive
9,COc1ccc(C(=O)NC(=O)CSc2nnc(-c3ccco3)n2-c2ccccc2)cc1,inactive
10,N=c1n(Cc2ccc(Cl)cc2)c2ccccc2n1CC(O)c1ccco1 (stereo not given),5.8 µM (active)
11,CCC(C)CCN1CCN=C1N(C)C (stereo not given),inactive
12,CCc1ccccc1OCCSc1nc(-c2cccs2)nc2cc(=O)[nH]n12,inactive
13,COc1ccccc1N1CCN(c2ncnc3sc(C)c(-c4ccccc4)c23)CC1,inactive
14,CC(=O)NCC(=O)N(C)C(C(=O)Nc1ccc2c(c1)OCCO2)c1ccccc1 (stereo not given),inactive
15,c1ccc(CNc2ncncc2-c2cccnc2)cc1,inactive
16,CC(C)C(C)(C#N)NC(=O)CSc1nncn1-c1ccccc1 (stereo not given),inactive
17,CCOc1ccc(CCN2C(=O)C(=O)N([C@@H](Cc3ccc(O)cc3)CN3CCC[C@H]3CN3C(=O)C(=O)NC[C@@H]3CC(C)C)C[C@@H]2Cc2ccccc2)cc1,inactive
18,Cc1nc(SCC(=O)Nc2cc(C)on2)c2c3c(sc2n1)CCCC3,inactive
19,CN(CC(=O)NCc1ccc(Cl)cc1)S(=O)(=O)c1cccs1,inactive
20,O=C(c1ccco1)N1CCC2(CC1)CN(c1ncccn1)C2,inactive
21,O=C(CSc1nc(=O)n(Cc2cccnc2)c2c1CCC2)Nc1ccc(F)cc1F,inactive
22,COc1ccc(N2CCN(C(=O)C3CCN(C(=O)c4ccccc4Cl)CC3)CC2)cc1,inactive
23,COCC(=O)Nc1ccc(Br)cc1,inactive

row,SMILES,Potency
1,Oc1ccccc1CN1CCN(C(c2ccccc2)c2ccccc2)CC1,16.4 µM (active)
2,CCOc1ccccc1N(C)C(=O)c1cc2c(s1)-c1ccccc1OC2,16.4 µM (active)
3,Cc1nc2ccc(N)nc2nc1C,inactive
4,Cc1oc2cc(Br)c(O)c(Br)c2c1C(=O)c1ccccc1,inactive
5,Cc1ccc(S(=O)(=O)N2CCC3(CC2)OCCO3)c(C)c1,inactive
6,Cc1c(CNC2CCCCC2)c(C(=O)O)c(C)n1Cc1cccc(Cl)c1,inactive
7,Fc1ccc2[nH]c3c(N4CCSCC4)ncnc3c2c1,9.2 µM (active)
8,C/C(=N\NC(=S)NC1CCCCC1)c1ccc(C)o1,23.1 µM (active)
9,O=C(OCc1cn(-c2ccc(Cl)c(Cl)c2)nn1)c1ccccc1Cl,inactive
10,CN1CCN(c2ccc(NC(=O)c3cc(Cl)c4c(c3)OCCO4)cc2)CC1,29.1 µM (active)
11,Cc1ccsc1/C=N/NC(=O)Cc1cc(=O)[nH][nH]1,inactive
12,Cc1ccc(C(=O)N/N=C/c2sc(=O)n(Cc3cccc(C(=O)O)c3)c2Cl)cc1,inactive
13,Cc1ccc(NC(=O)c2cn3c4c(ccc(Cl)c4c2=O)OC(C)C3)cc1C (stereo not given),inactive
14,CCN(CC)c1ccc(/C=N/NC(=O)CNC(=O)c2cccnc2)cc1,inactive
15,Cc1cccc(NC(=O)CSc2nc3c(oc4ccccc43)c(=O)n2-c2ccc(F)cc2)c1,inactive
16,COc1cccc(C2=CC(=O)C[C@H](c3ccc(F)cc3)C2)c1OC,inactive
17,Cc1cccc(N(C(=O)Cn2nnc(-c3ccc(C)o3)n2)C(C(=O)NC2CCCC2)c2ccncc2)c1 (stereo not given),inactive
18,CSc1ccc(CN(C)CC(=O)NCc2ccc(F)cc2)cc1,inactive
19,COc1cccc(Cn2c(SCc3ccc(C(=O)N4CCC(C)CC4)cc3)nc3ccncc32)c1,20.6 µM (active)
20,COc1cccc(OC)c1C(=O)N1CCN(Cc2ccccc2F)CC1,inactive
21,c1ccc2cc3c(NCCN4CCOCC4)ccnc3cc2c1,20.6 µM (active)
22,CCCn1c(=O)c2[nH]c(C3CCCC3)nc2n(CCC)c1=O,inactive
23,Cc1ccnc(NC(=O)CNC(=O)c2ccccc2)c1,inactive

row,SMILES,Potency
1,COc1ccccc1N1CCN(CCCNC(=O)c2cnn(-c3ccccc3Cl)c2C2CCN(C(=O)OC(C)(C)C)CC2)CC1,5.8 µM (active)
2,CCC(C(=O)Nc1ncccn1)(C(F)(F)F)C(F)(F)F,inactive
3,COc1ccccc1N1CCN(c2ncnc3onc(-c4ccc(F)cc4)c23)CC1,18.4 µM (active)
4,CCCNC(=O)C(CC)n1nc(CC)n2c(cc3oc(C)cc32)c1=O (stereo not given),20.6 µM (active)
5,CCc1ccc(NC(=O)COC(=O)c2cccs2)cc1,inactive
6,COC(=O)c1cccc(N(C(=O)CNC(=O)c2cccs2)C(C(=O)NCC2CCCO2)c2ccc(OC)c(OC)c2)c1 (stereo not given),inactive
7,CC1CCN(C(=O)Cn2nnnc2CN2CCOCC2)CC1,inactive
8,CSc1ccccc1C(=O)OCC(=O)N1CCN(C(C)=O)CC1,inactive
9,O=C(Nc1cccc2ccccc12)N1CCN(Cc2ccc3c(c2)OCO3)CC1,inactive
10,Cc1ccc(Cc2c(C)nc3nc(SCC(=O)NCCN4CCOCC4)nn3c2C)cc1,inactive
11,COc1cc(C(=O)N2CCN(C)CC2)cc(OC)c1OC,inactive
12,CC(=O)Nc1c(C)nn(-c2ccccc2)c1N1CCC(C(=O)Nc2cc(Cl)ccc2C)CC1,inactive
13,CC(=O)N1CC2(C)CN(C(C)=O)CC(C)(C1)C2=O,inactive
14,CCOC(=O)N1CCN(C(=O)c2ccc(S(=O)(=O)c3ccc(C)cc3)c(NC(C)=O)c2)CC1,inactive
15,N#Cc1nc(COc2ccc(Cl)cc2)oc1N1CCCC1,inactive
16,C[C@@H]1NC(=O)[C@@]2(C)[C@@H](c3ccccc3)[C@H]3COc4ccccc4[C@@H]3N2C1=O,inactive
17,CCOc1ccccc1C(=O)Nc1ccc(S(=O)(=O)N2CCCCC2c2cccnc2)cc1 (stereo not given),18.4 µM (active)
18,CCC(=O)N(Cc1cc2cc(OC)ccc2[nH]c1=O)c1ccccc1C,inactive
19,OCCn1c(-c2ccccc2)csc1=Nc1ccccc1,16.4 µM (active)
20,CCc1ccc(N2CC(C(=O)N3CCCCCC3)CC2=O)cc1 (stereo not given),inactive
21,COC(=O)c1ccc(N2CCOCC2)c(NC(=O)c2ccc(Br)o2)c1,inactive
22,CCOc1ccc(NC(=O)CCS(=O)(=O)c2cccc3nsnc23)cc1,inactive
23,CC(C)NC(=O)c1ccccc1S(=O)c1ccccc1C#N (stereo not given),inactive

row,SMILES,Potency
1,CCN1CCN(CCNC(=O)c2ccc3c(c2)NC(=O)/C(=C\c2cccc(Cl)c2)S3)CC1,16.4 µM (active)
2,N#Cc1cc2[nH]c(=O)c(=O)[nH]c2cc1[N+](=O)[O-],inactive
3,O=C1CC(C(=O)O)NC(=S)N1 (stereo not given),inactive
4,COc1ccc(C(C)=O)cc1COc1ccc(Cl)c(C)c1,9.2 µM (active)
5,O=C(CSc1nnc(-c2ccco2)n1-c1ccccc1)NCCc1ccccc1,inactive
6,Cc1[nH]c(N)nc(=S)c1CCCNc1ccccc1,16.4 µM (active)
7,COc1ccc(OC)c(CNC(=O)C2CCCN(c3nc4ccccc4o3)C2)c1 (stereo not given),inactive
8,CCOC(=O)c1ccccc1NC(=O)CSc1nc2c(sc(=S)n2CC)c(=O)[nH]1,inactive
9,O=C(NC1(C(F)(F)F)NC(=O)N(Cc2cccnc2)C1=O)c1ccccc1Cl (stereo not given),inactive
10,COc1ccc(CNC(=O)c2ccc(NS(=O)(=O)c3ccc4[nH]c(=O)[nH]c4c3)cc2)cc1OC,inactive
11,CN(C(=O)CSc1nnc(-c2c[nH]c3ccccc23)o1)C1CCS(=O)(=O)C1 (stereo not given),inactive
12,Cc1ccc(NC(=O)CSc2nc3c([nH]c4ccccc43)c(=O)n2-c2ccccc2)cc1Cl,23.1 µM (active)
13,N#Cc1cccc(CSc2ncnc(N)n2)c1,inactive
14,C=CC[n+]1c(-c2ccc(C)cc2)csc1NNC(=O)Nc1ccccc1,9.2 µM (active)
15,COCCCn1c(SCc2cccc(OC)c2)nc2cc(OC)c(OC)cc2c1=N,16.4 µM (active)
16,O=C1CC(=O)Nc2cc(S(=O)(=O)N3CCN(c4cccc(C(F)(F)F)c4)CC3)ccc2N1,inactive
17,CCCC(=O)Nc1cccc(NC(=S)NC(=O)C(C)Oc2ccc(Cl)cc2Cl)c1 (stereo not given),inactive
18,CO[C@@H]1[C@@H](OC(N)=O)[C@@H](O)C(Oc2ccc3c(O)c(NC(=O)c4ccc(O)c(CC=C(C)C)c4)c(=O)oc3c2C)OC1(C)C (stereo not given in full),inactive
19,O=C(NC1CC(=O)N(c2ccc(F)cc2)C1)c1cccs1 (stereo not given),inactive
20,COc1ccc(C(=O)NC2CC2)cc1OC1CCN(Cc2ccc(SC)cc2)CC1,inactive
21,CCCn1c(N)c(N(CCOC)C(=O)C2CCCC2)c(=O)[nH]c1=O,inactive
22,CCOc1ccc(C(=O)NC2CCN(CC(=O)NCc3cccs3)CC2)cc1,inactive
23,C=CCn1c(SCC(=O)Nc2ccc(NC(C)=O)cc2)nc2sc(C)c(C)c2c1=O,inactive

row,SMILES,Potency
1,CC(=O)N1CCN(CC(=O)Nc2ccc(SC(F)F)cc2)CC1,inactive
2,O=C(c1cnccn1)N1CCC2(CCCN(Cc3ccccc3)C2)CC1,inactive
3,O=C(CCc1ccccc1)NNC(=O)c1ccc(Br)cc1,inactive
4,COc1ccc2oc(N)nc2c1,inactive
5,O=C(NC1Cc2ccccc2C1)c1cc(COc2cccc(C(F)(F)F)c2)on1,inactive
6,CCCCC(CC)C(=O)Nc1ccc(Cl)cn1 (stereo not given),inactive
7,O=C1CSC(=O)N1CCOCCN1C(=O)CSC1=O,inactive
8,Cc1ccccc1S(=O)(=O)N1[C@@H](c2cccc(Cl)c2)C(C(=O)OC(C)(C)C)=CC[C@H]1c1ccc(Cl)cc1,16.4 µM (active)
9,COCCNC(=S)N(Cc1cccnc1)Cc1ccc(OC)c(OC)c1,inactive
10,Cc1nnnn1/C(=C\c1ccccc1)C(=O)OCC(=O)N1CC2(C)CC1CC(C)(C)C2 (stereo not given),14.6 µM (active)
11,CC(CN1CCOCC1)c1ccccc1 (stereo not given),inactive
12,CCc1ccccc1NC(=O)CCOc1ccccc1,inactive
13,COc1cc2c(cc1CNC[C@H]1O[C@@H](n3cnc(C(N)=O)n3)[C@H](O)[C@@H]1O)OCO2,inactive
14,COC(=O)C1(C)NC(c2ccc(C)cc2)C2C(=O)N(c3ccc(F)cc3)C(=O)C21 (stereo not given),inactive
15,Cc1cc(=O)n2nc(N3CCCC(C(=O)N4CCN(C)CC4)C3)sc2n1 (stereo not given),inactive
16,O=C(c1ccco1)N1CCN(c2cccc(Cl)c2)CC1,inactive
17,Cc1ccc(NC(=O)Cn2c(C)csc2=O)cc1,inactive
18,O=S(=O)(Nc1ccc(-c2ccc(N3CCOCC3)nn2)cc1)c1cc(Cl)ccc1Cl,inactive
19,COc1ccccc1CC(=O)Nc1ccc(S(=O)(=O)N2CCCC2)cc1,inactive
20,COc1ccc(C)cc1NC(=O)Nc1ccccc1SC,inactive
21,COc1ccccc1N1CCN(C(=O)c2cc(=O)c3cc(C)ccc3o2)CC1,23.1 µM (active)
22,O=C(Nc1ccccc1-c1nnn(CC(=O)N2CCN(c3ccccc3)CC2)n1)c1cccs1,23.1 µM (active)
23,COc1ccc(CC(=O)N2N=C(C)CC2(O)C(F)(F)F)cc1 (stereo not given),3.26 µM (active)

# Reference: PubChem BioAssay AID686978 (National Center for Advancing Translational Sciences (NCATS), 2013)
